About 83,000 compounds went through this panel and 20% of them were active in at least one assay; those are over-represented in the sample as a whole.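 Single-concentration screen, 48 h exposure, 96-well plates. Endpoint: percent growth. Below 10 = active.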 Active and inactive are the calls of the source.

For this assay, the system named is MDA-MB-468 breast. As to the kind of experiment: NCI-60 one-dose screen, 48 h (100 = growth as untreated, 0 = no growth, -100 = all killed). The note with it: 10 µM unless noted.
With `C#Cc1cccc(Oc2ccc(NC(=O)CCl)cc2)c1`, the growth was -7.9% [8.25 µM] (active).

Turning to `COc1ccc(-c2nc3ccc(-c4nc5ccc(N6CCN(C)CC6)cc5[nH]4)cc3[nH]2)cc1OC`, the growth is -30.1% (active).

As for `CN1C(=O)N(C)C2Nn3c(s/c(=C\c4ccccn4)c3=O)=NC21` (stereo unspecified), the growth was 95.6% (inactive).

As for `COc1ccc2c(c1)c(-c1nc(-c3c[nH]c4ncccc34)cs1)cn2C`, the growth is -5.16% (active).

As to `COC(=O)[C@]1(C)CCC[C@]2(C)c3ccc(C(C)C)cc3C(=O)[C@@H](Br)[C@@H]12`, the growth was 78.3% (inactive).

Regarding `CCOC(=O)CSc1c(-c2ccccc2)c2cc(Cl)ccc2[nH]c1=O`, the growth was 98% (inactive).

In the case of `CNC(=O)c1cc(Oc2ccc3nc(NC(=O)c4ccc(CN5CCN(C)CC5)c(C(F)(F)F)c4)sc3c2)ccn1`, the growth was 52.1% (inactive).

Turning to `Nc1ncc(-c2ccc3ncnc(N4CCc5cc(F)c(Cl)cc54)c3c2)cc1CO`, the growth is -39.8% (active).

Regarding `C=C(C)[C@@H]1CC[C@]2(C(=O)N3CCN(C)CC3)CC[C@]3(C)[C@H](CC[C@@H]4[C@@]5(C)C/C(=C/c6ccco6)C(=O)C(C)(C)[C@@H]5CC[C@]43C)[C@@H]12`, the growth was 64.6% (inactive).

As to `CCOC(=O)c1nn(C2CCCCO2)c2ccc(NS(=O)(=O)c3ccc(C)cc3)cc12` (stereo unspecified), the growth was 105% (inactive).

Consider `NC(N)=Nc1ccc(Oc2cccc(Nc3ccc(Br)c(C(F)(F)F)c3)c2)cc1`, for which the growth was -10.6% (active).

For `O=CN1CCCCC1`, the growth is 95.6% (inactive).

With `CCN1CCC2(CC1)NC(=O)c1c(c3ccc(Cl)c(Cl)c3n1C)C2C#N` (stereo unspecified), the growth is -16.3% (active).

Take `Cc1ccc2c(c1)C(=O)/C(=C/c1ncc([N+](=O)[O-])n1C)O2`: the growth was 52.4% (inactive).

Take `N/C(=N\N=C\c1cc2ccccc2[nH]1)N/N=C/c1cc2ccccc2[nH]1`: the growth was 107% (inactive).

In the case of `CN(C)CC(=O)Nc1nc(-c2cccc(NS(=O)(=O)c3cccc4c(N(C)C)cccc34)c2)cs1`, the growth is 62% (inactive).

For the compound `O=C(CCN1CCCC1)Nc1ccc2c(NCc3ccccc3)c3ccccc3nc2c1`, the growth is -37.1% (active).

In the case of `COc1cc(OC)c(C(=O)/C=C/c2ccc(C(F)(F)F)cc2)c(OC)c1`, the growth was 46.3% (inactive).

`CNCCCNCCCN1C(=O)c2ccc3c4c(ccc(c24)C1=O)C(=O)N(CCCNCc1ccccc1OC)C3=O`: the growth is -69.5% (active).

In the case of `COC(=O)C1=C(C(=O)ON)C2C=CC1(C(Cc1ccccc1)Nc1ccccc1)O2` (stereo unspecified), the growth is -45% (active).

On to `CS(=O)CC1=NC(=N)N=C1CS(C)=O` (stereo unspecified), for which the growth was 88.5% (inactive).

Turning to `O=C1/C(=C/c2ccc(Cl)cc2)SC(=Nc2ccc(Cl)cc2)N1Cc1nc2ccccc2[nH]1`, the growth is 78.6% (inactive).

On to `NCCNC(=O)c1cccc(COc2ccccc2NC(=O)c2cc(Cl)c(Cl)[nH]2)c1`, for which the growth is 96% (inactive).

As for `COc1c(N2CC3CCCNC3C2)c(F)cc2c(=O)c(C(=O)N/N=C/c3ccc(F)cc3)cn(C3CC3)c12` (stereo unspecified), the growth was 84.4% (inactive).

As for `CC(=O)c1cccs1`, the growth is 105% (inactive).

With `CC(=O)Oc1c(Cl)c(Cl)c(Cl)c(Cl)c1Cl`, the growth was 113% (inactive).

As to `COc1ccc(/C(C)=C(\c2ccc(Cl)cc2)c2ccc(OCCN3CCCCCC3)cc2)cc1`, the growth is 16.1% (inactive).

Take `Cc1cc(C)c(NC(=O)c2sc3nc4c(cc3c2N)CCCCCC4)c(C)c1`: the growth is 40.1% (inactive).

In the case of `CCOc1nc(-c2ccccc2)cc2c(O)c(C(=O)N/N=C/c3ccccc3)[nH]c(=O)c12`, the growth is 105% (inactive).

Turning to `CCCCCCCC[C@@H]1N[C@@H](C(=O)OC)Cc2c1[nH]c1ccccc21`, the growth is 94.3% (inactive).

For `CCN(c1cc(-c2ccc(CN3CCC(/C=C/S(=O)(=O)c4ccccc4)CC3)cc2)cc(C(=O)NCc2c(C)cc(C)[nH]c2=O)c1C)C1CCOCC1`, the growth was 55.9% (inactive).

With `C=C(C)[C@@H]1CC[C@]2(C(=O)NC3CCCCC3)CC[C@]3(C)[C@H](CC[C@@H]4[C@@]5(C)CCCNC(C)(C)[C@@H]5CC[C@]43C)[C@@H]12`, the growth is -85.4% (active).

Regarding `O=C([O][Sn]([O]C(=O)c1ccccn1)([c]1ccccc1)[c]1ccccc1)c1ccccn1`, the growth was -23.8% (active).

As for `Cc1ccc(C(=O)c2sc3nc4c(cc3c2N)CCCC4)c(C)c1`, the growth was 32.3% (inactive).

For the compound `Cc1[nH]c(C(=O)Nc2cccc(OC3CCNCC3)c2)c(Cl)c1Cl`, the growth was 40.9% (inactive).

For the compound `COC(=O)C1=C(C)NC(C)=C(C(=O)OCC(C)C)C1c1ccccc1[N+](=O)[O-]` (stereo unspecified), the growth was 44.7% (inactive).

The values are drawn from PubChem BioAssay (NCI).
